# Test results: PubChem BioAssay AID2685 (National Center for Advancing Translational Sciences (NCATS), 2010)
# About 2,100 (0.66%) of roughly 320,000 compounds were called active. Not shown: some 53% with an inconclusive outcome. Calls follow the shape of the dose curve; as a rule, active = well fitted inhibition curve with a large enough effect in the signal ratio, with a control signal flat (not every such curve was filed as active); inconclusive = small, poorly fitted or top-dose-only effect, or effect the other way, or a change in a side signal; inactive = flat fitted curve, though single readings scatter; the % refers to the signal ratio. For the sample, actives were picked, then their nearest neighbours and some compounds at random.
# Experiment: qHTS Assay for Lipid Storage Modulators in Drosophila S3 Cells;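 as to cell number change: cells counted by Cell Tracker Red CMTPX staining in the red channel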; as to lipid storage change, negative = inhibition: % is scaled to controls: 0 for no effect and ±100 for the full control effect
# Conditions: BODIPY lipid droplet fluorescence, 18-24 h, cells fed with added oleic acid; cell number change: measured here: cell count max response; series mostly up to 46.1 µM
# Outline: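 Drosophila S3 cells loaded with oleic acid (400 uM, as added) and compounds at several concentrations; lipid droplets imaged by 488-nm laser-scanning cytometry, 500–530 nm intensity and object ratio to cell channel. Percent activity normalized to 20 uM Triacsin C.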
# Potency is read from the fitted curve at half-maximal effect.
Structure (SMILES),Potency,cell number change [%],"lipid storage change, negative = inhibition"
C/C=C/c1ccc(OCCn2nnc3ccccc32)c(OC)c1,inactive,1.4,
Cc1ccc(NC(=O)C(=O)NCCc2c[nH]c3ccccc23)cc1C,,15,3.29% [at 9.22 µM] (inactive)
O=C(NCCN1C(=O)S/C(=C\c2cccc(Cl)c2Cl)C1=O)C1=COCCO1,11.6 µM (active),-26.2,
O=C(C1=C(O)C(=O)N(CCN2CCOCC2)C1c1ccc(F)cc1)c1cccs1 (stereo not given),18.4 µM (active),-5.07,
N#Cc1sc2nc(-c3cccs3)cc(-c3ccc(F)cc3)c2c1N,inactive,-15.9,
Cc1nc2ccc(NS(=O)(=O)c3ccc(F)cc3F)cc2s1,13 µM (active),-1.41,
CC(C)NC(=O)c1ccc2c(c1)N(CC(=O)NC1CCCCC1)C(=O)C(C)(C)O2,inactive,19,
CCOC(=O)COc1ccc(C)cc1-c1ccno1,inactive,,
CCS(=O)(=O)N1CCN(C(=O)c2cccc3ccccc23)CC1,inactive,17.9,
Cc1nn(-c2ccc(N3CCOCC3)nn2)c(C)c1CCC(=O)NCc1ccc(F)cc1,inactive,2.75,
Cc1ccc(C(=O)C[n+]2cccc(C(N)=O)c2)cc1,inactive,8.69,
COc1ccc(-c2cc3cc(C(=O)O)ccn3c2C(=O)c2ccccc2)cc1,inactive,2.31,
CC(C)C(=O)Nc1ccc(C(=O)N2CCN(C(=O)c3ccco3)CC2)cc1,4.61 µM (active),6.86,
O=C(O)C1CCCN(S(=O)(=O)c2ccc(-c3ccc(=O)[nH]n3)s2)C1 (stereo not given),inactive,-7.22,
Cc1ccc(-c2nn(C)c(=O)c3ccccc23)cc1CNC(=O)/C=C/c1ccccc1,inactive,-24.2,
Cc1cccc(N2CCN(C(=O)c3ccc(CNc4c(N5CCC(C)CC5)c(=O)c4=O)cc3)CC2)c1C,inactive,1.91,
COc1ccc(/C(C)=N/NC(=S)NCCc2ccccc2)cc1,inactive,,
CCOC(=O)CSc1[nH]c(=O)cc(C)c1C#N,inactive,23.9,
CC(=O)c1ccc([N+](=O)[O-])c(CS(=O)(=O)c2ccc(Cl)cc2)c1,inactive,12.3,
CCC(C(=O)Nc1cccnc1)n1c(=O)[nH]c2ccccc2c1=O (stereo not given),18.4 µM (active),-16,
Cc1c(C(=O)NCc2ccc(F)cc2)oc2ccc(S(=O)(=O)N3CCOCC3)cc12,inactive,-3.6,
Cc1ccc(-c2cc(C(F)(F)F)n3ncc(C(=O)O)c3n2)cc1,inactive,-10.1,
CC(C)Cc1nnc(NC(=O)C2=COCCO2)s1,inactive,-9.23,

Structure (SMILES),Potency,cell number change [%],"lipid storage change, negative = inhibition"
COc1ccc(NC(=O)c2cccc(N3C(=O)C4C5C=CC(C5)C4C3=O)c2)c(OC)c1 (stereo not given),inactive,-15.9,
CN(C)c1ccc(S(=O)(=O)NCC(=O)NCc2ccccc2)cc1[N+](=O)[O-],inactive,21.7,
Cc1cccc(-n2c(C)cc(C(=O)NC3CCCCC3)c2C)c1,20.6 µM (active),-27.1,
CCOC(=O)c1cccc(NS(=O)(=O)Cc2ccccc2)c1,inactive,-5.1,
CC(CNC(=O)Cn1ccc2cc(S(=O)(=O)N3CCCC3)ccc21)c1ccccc1 (stereo not given),inactive,5.34,
CC(C)(C)c1ccc(C(=O)NC2CCN(Cc3ccccc3)CC2)cc1,inactive,5.06,
O=S(=O)(Nc1cccc(-n2cnnn2)c1)c1ccccc1C(F)(F)F,inactive,-11,
COCCNC(=O)C1CCN(S(=O)(=O)c2ccccc2)CC1,inactive,-5.9,
CCNc1nc(NCC)n2c(SCC(=O)c3ccccc3Cl)nnc2n1,inactive,,
COc1ccccc1N1CCN(C(=O)c2ccc(S(=O)(=O)N3CCCCCC3)cc2)CC1,inactive,-9.51,
CC(C)c1nc2ccccc2n1CCC(=O)O,16.4 µM (active),-4.05,
CC(=O)Nc1ccc(SCCN2CC[C@@H](C(C)(C)C)CCC2=O)cc1,inactive,-1.32,
COCc1nnc(NS(=O)(=O)c2ccc([N+](=O)[O-])cc2)s1,25.9 µM (active),7.28,
Nc1ccc(C(=O)Nc2cccc(NC(=O)c3ccc(N)cc3)c2)cc1,inactive,-20.4,
Fc1cccc(NC(=S)NC2CCCCCCC2)c1,inactive,-22.8,
C#CCOCCOCCOCCNc1nc(N2CCN(C(=O)[C@H](CCC(=O)O)n3cc(C(N)[C@H](C)CC)nn3)CC2)nc(N2CCN(C(=O)[C@H](CCC(=O)O)n3cc(C(N)[C@H](C)CC)nn3)CC2)n1 (stereo not given in full),inactive,-3.88,
CCc1ccc(-c2cc(C)no2)cc1S(=O)(=O)N1CCOc2ccccc21,16.4 µM (active),-0.472,
CC(C)CC(OC(=O)c1nsc(Cl)c1Cl)C(=O)NCc1cccs1 (stereo not given),inactive,-3.42,
O=C(Nc1cc(Cl)ccc1Oc1ccccc1)C1=COCCO1,inactive,-27.8,
Cc1nn(CCCC(=O)NCc2ccc(Cl)cc2)c(C)c1[N+](=O)[O-],inactive,,
CCNCc1cc(Br)c(OCC(=O)Nc2ccccc2)c(OC)c1,inactive,1.4,
CC(C)Sc1nnc([C@@H]2CCCN2C(=O)OC(C)(C)C)o1,32.6 µM (active),-3.74,
COc1ccccc1NC(=O)C1CCCN(c2cnccn2)C1 (stereo not given),inactive,17.3,

Structure (SMILES),Potency,cell number change [%],"lipid storage change, negative = inhibition"
Cc1onc(C(=O)N2CCN(C(c3ccccc3)c3ccccc3)CC2)c1[N+](=O)[O-],inactive,3.65,
Cc1c(C(=O)NCc2ccc3c(c2)OCO3)oc2ccc(S(=O)(=O)N3CCCC3)cc12,inactive,-21.4,
Cn1c(N2CCN(C(=O)Nc3ccc(F)cc3)CC2)nc2ccccc21,inactive,17.1,
COC(=O)c1ccccc1CSc1nsc(C)c1C#N,9.2 µM (active),26.2,
CCN(CC(=O)Nc1ccccc1OC)C(=O)C1CCCC1,inactive,-11,
Cc1cc(C)n2c(SCC#N)nnc2n1,inactive,,
Cc1nn(Cc2ccccc2Cl)c(C)c1NC(=O)CCCn1nc(C)c([N+](=O)[O-])c1C,inactive,-4.35,
S=c1[nH]nc(-c2cccnc2)n1/N=C/c1ccco1,inactive,1.79,
Cc1[nH]n(-c2ccccc2)c(=O)c1N=Nc1ccc(Cl)cc1,9.2 µM (active),-10.2,
CN(C)CCCN(Cc1cc2cc3c(cc2[nH]c1=O)OCCO3)C(=O)NC1CCCCC1,inactive,0.0235,
Cc1c(C(=O)N(Cc2ccc(Cl)cc2)C2CCS(=O)(=O)C2)oc2ccccc12 (stereo not given),9.2 µM (active),-19.8,
CCOC(=O)c1c(C)[nH]c(NC(=O)Nc2ccc(NC(C)=O)cc2)c1C,inactive,22.7,
O=C(c1ccccc1)N1CN2CN(C(=O)c3ccccc3)CC([N+](=O)[O-])(C2)C1,inactive,6.5,
COc1cc(C(=O)N(Cc2ccc(C)o2)C2CCS(=O)(=O)C2)cc(OC)c1OC (stereo not given),inactive,-6.11,
COc1cccc(N2C(=NC(=O)C3CCCCC3)SC3CS(=O)(=O)CC32)c1 (stereo not given),inactive,-4.58,
COc1ccc(NC(=O)c2cccs2)cc1,inactive,-1.91,
Cc1cc(C)nc(N2CCCC(C(=O)NC3CC3)C2)n1 (stereo not given),inactive,0.42,
CCOC(=O)N1CCC(NC(=O)c2ccc3c(c2)N(C)C(=O)/C(=C/c2cccc(OC)c2)S3)CC1,2.91 µM (active),-26,
O=C(COc1ccccc1[N+](=O)[O-])Nc1cc(C(=O)O)cc(C(=O)O)c1,inactive,-6.55,
COc1ccccc1NC(=O)c1ccc2snnc2c1,inactive,5.09,
CCCCn1c(-c2cccc3ccccc23)nc2cc3[nH]c(=O)c(C(C)C)nc3cc21,20.6 µM (active),-23,
Cc1cccc(C)c1OCC1CNC(=O)O1 (stereo not given),inactive,9.47,
O=C(NCc1ccco1)C(c1ccc(F)cc1)N(CC1CCCO1)C(=O)Cn1nnc2ccccc21 (stereo not given),inactive,-18.6,

Structure (SMILES),Potency,cell number change [%],"lipid storage change, negative = inhibition"
O=C(O)CN(c1ccccc1)C1SC(=O)NC1=O (stereo not given),7.31 µM (active),-8.43,
O=C(NCc1nc2ccccc2[nH]1)c1c(F)c(F)c(F)c(F)c1F,inactive,-0.311,
CCCn1c(-c2cccc(F)c2)nc2c1c(=O)[nH]c(=O)n2Cc1ccccc1,inactive,13.3,
COCCNC(=O)C(=O)NCCN1CCOCC1,inactive,-14.6,
Cc1ccc(S(=O)(=O)c2nnn(-c3cccc(F)c3)c2N)cc1,inactive,-21.1,
Cc1ccc(C)c2[nH]c(=O)c(CCNC(=O)c3ccc(S(=O)(=O)N4CCCC4)cc3)cc12,13 µM (active),-19,
Cc1ccc(NS(=O)(=O)c2ccc3c(c2)N(C)CCO3)cc1,inactive,5.66,
COc1ccc(S(=O)(=O)N2CCCC2)c2ccccc12,inactive,12.2,
CCCNc1ccc(S(=O)(=O)N(CC)CC)cn1,inactive,5.83,
N=c1c(C(=O)NCCc2ccccc2)cc2c(=O)n3ccccc3nc2n1CCCN1CCOCC1,6.51 µM (active),-19,
CCOC(=O)CSC1=NC(=O)/C(=C/c2ccc(Br)cc2)S1,inactive,1.95,
Cc1ccc(NC(=S)N(CCN2CCOCC2)Cc2ccccc2F)cc1,inactive,-12.7,
Cn1cc(C(=O)N/N=C/c2c(O)ccc3ccccc23)ccc1=O,inactive,-26.3,
CCOC(=O)C1CCN(c2cc3c(cc2NC(=O)c2ccc(F)cc2)n(C)c(=O)n3C)CC1,inactive,-8.96,
CN(C1CCCC1)C1CCN(C(=O)CNC(=O)/C=C/c2cccc(C(F)(F)F)c2)CC1,inactive,8.56,
CC(C)(C)CC(=O)Nc1nnc(C(F)(F)F)s1,inactive,0.161,
O=C(Nc1ccncc1)OCc1ccccc1,inactive,-15,
O=S(=O)(NCc1ccccc1)c1ccc(-n2cccn2)cc1,inactive,-18,
Cc1ccc(C(=O)Nc2ccc(N3CCN(C)CC3)cc2)cc1C,inactive,4.5,
CCOC(=O)N1CCN(S(=O)(=O)c2ccc(Cl)cc2)CC1,inactive,24.3,
COc1ccc(C(c2c(NC(=O)c3ccco3)sc(C)c2C)N2CCOCC2)cc1OC (stereo not given),inactive,-1.23,
